MRP-1 activ = MRP-1 activation. H69AR cells + doxorubicin, viability rescue, CellTiter-Glo. viability increase, % at 10 µM. actives 0.61% (n = 140,000). AID 799;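 active = viability gain under doxorubicin at or above a set limit, the compound median plus 3 SD, cut at about 4.7% in these data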;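 note: MRP-1 overexpressing cells given doxorubicin 25 µM after compound pretreatment; 18-22 h compound pretreatment then 72 h with doxorubicin before readout; 0% = doxorubicin-only wells and 100% = vehicle-treated cells without doxorubicin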
CYP2C9 inh = human CYP2C9 inhibition | CYP2C9 Supersomes, luciferin-H conversion, luminescence | inhibition, % at 5 µM | AID 777 | actives 20% (n = 96,000);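 active = blocking of liver enzyme CYP2C9 beyond about 50% at 5 µM, limit read from the data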
Target sequence (P11712 whole entry, looked up): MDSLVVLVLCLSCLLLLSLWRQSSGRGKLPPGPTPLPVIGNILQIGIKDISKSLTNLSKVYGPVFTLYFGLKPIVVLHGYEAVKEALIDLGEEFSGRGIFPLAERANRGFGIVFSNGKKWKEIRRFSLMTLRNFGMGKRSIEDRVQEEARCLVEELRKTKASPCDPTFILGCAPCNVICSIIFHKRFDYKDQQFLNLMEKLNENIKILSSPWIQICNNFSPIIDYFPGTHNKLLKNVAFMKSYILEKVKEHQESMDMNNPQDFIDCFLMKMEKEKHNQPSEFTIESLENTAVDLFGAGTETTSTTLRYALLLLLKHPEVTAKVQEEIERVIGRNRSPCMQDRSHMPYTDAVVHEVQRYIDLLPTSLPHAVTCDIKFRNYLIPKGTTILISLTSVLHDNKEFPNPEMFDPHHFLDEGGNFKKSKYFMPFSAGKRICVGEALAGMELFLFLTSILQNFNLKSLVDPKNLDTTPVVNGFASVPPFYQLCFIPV
MRP reversal = reverses drug resistance mediated by MRP; actives 0.04% (n = 85,000); differential viability (reversal), % at 10 µM; H69AR cells + 2 uM doxorubicin, CellTiter-Glo, 72 h;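 active = viability drop by adding the cancer drug above about 55%, with treated viability meeting a 40% cutoff, limit read from the data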;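 note: viability without doxorubicin minus viability with 2 µM doxorubicin for each compound; larger differential means the compound sensitizes cells more to doxorubicin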
CYP2C9 activ = increases human cytochrome P450 2C9 activity. P11712. recombinant CYP2C9, luciferin-H conversion, luminescence; active compounds read high; factor 1 = untreated enzyme, 0 = blocked. activation factor at 5 µM. actives 1.4% (n = 96,000);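 active = activation factor of 2 or more for CYP2C9 at a 5 µM dose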;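 note: 0 = sulfaphenazole-blocked wells and 1 = vehicle-only wells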
CYP2C19 inh = inhibitors of human CYP2C19 | CYP2C19 Supersomes, luciferin-H EGE luminescence, 30 min | inhibition, % at 5 µM | P33261 | actives 21% (n = 96,000) | AID 778;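 active = CYP2C19 inhibition above a set limit at 5 µM in the primary screen, cut at about 50% in these data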;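 note: plate controls were negative control wells for no effect and 2.5 mM tranylcypromine positive control for full effect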
CYP2C19 act = cytochrome P450 2C19 (human) activation. P33261. recombinant CYP2C19, luciferin-H EGE luminescence; active compounds read high; 0 = fully inhibited enzyme, 1 = untreated enzyme. activation factor at 5 µM. 96,000 tested, under 10 active;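 active = activation factor of at least 2 at 5 µM in the primary screen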;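 note: 0 = wells with 2.5 mM tranylcypromine and 1 = vehicle-only wells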
Starred values were filed as active, the others as inactive. Hits are enriched below; roughly 21% of the tested compounds scored in any of these assays.

`CCOC(=O)N1CCN(C(=O)Nc2ccccc2Cl)CC1` gave MRP-1 activ -1, CYP2C9 inh -5, MRP reversal 7, CYP2C9 activ 1, CYP2C19 inh 16 and CYP2C19 act 0.8.
Screening CCc1nc(OCC(=O)c2ccccc2)c(C#N)c2c1COC(C)(C)C2 returned MRP-1 activ 0, CYP2C9 inh 28, MRP reversal -7, CYP2C9 activ 0.7, CYP2C19 inh 47 and CYP2C19 act 0.5.
For COC(=O)C1=C(CN2CCCc3ccccc32)NC(=O)NC1c1ccc(F)cc1 (stereo unspecified) the results were MRP-1 activ -2, CYP2C9 inh 42, MRP reversal 0, CYP2C9 activ 0.6, CYP2C19 inh 72* and CYP2C19 act 0.3.
O=c1[nH]c(C(F)(F)F)nc2c1nnn2Cc1ccccc1F was read as MRP-1 activ -2, CYP2C9 inh 31, MRP reversal 8, CYP2C9 activ 0.7, CYP2C19 inh 3 and CYP2C19 act 1.
`Cc1ccc(N(CC(=O)Nc2ccc3c(c2)OCCO3)S(=O)(=O)c2c(C)n[nH]c2C)cc1` gave MRP-1 activ -1, CYP2C9 inh 74*, MRP reversal 16, CYP2C9 activ 0.3, CYP2C19 inh 62* and CYP2C19 act 0.4.
For Cn1c(C(=O)Nc2ccc3c(c2)OCCO3)cc2sccc21 the results were MRP-1 activ -1, CYP2C9 inh -35, MRP reversal -20, CYP2C9 activ 1.4, CYP2C19 inh 25 and CYP2C19 act 0.7.
CC(C)NC(=O)CSc1nnc(C2CC2)n1-c1ccccc1 was read as MRP-1 activ -1, CYP2C9 inh 2, MRP reversal 3, CYP2C9 activ 1, CYP2C19 inh 1 and CYP2C19 act 1.
Screening COC(=O)C1=C(C)N=C2SC(C#N)=C(N)N2C1c1ccc(OCc2ccccc2)cc1 (stereo unspecified) returned MRP-1 activ -1, CYP2C9 inh 69*, CYP2C9 activ 0.3, CYP2C19 inh 32 and CYP2C19 act 0.7.
Screening O=C(/C=C/c1cccnc1)c1ccc(NC(=O)c2cccc(Br)c2)cc1 returned MRP-1 activ -5, CYP2C9 inh 70*, CYP2C9 activ 0.3, CYP2C19 inh 38 and CYP2C19 act 0.6.
For COc1ccccc1S(=O)(=O)Cc1ccc(C(=O)N2CCN(c3ccc(C)cc3)C(C)C2)o1 (stereo unspecified) the results were MRP-1 activ -3, CYP2C9 inh 91*, CYP2C9 activ 0.1, CYP2C19 inh 55* and CYP2C19 act 0.4.
`O=C(O)CCCSCC(=O)Nc1ccccc1` gave MRP-1 activ 1, CYP2C9 inh -17, MRP reversal 10, CYP2C9 activ 1.2, CYP2C19 inh 2 and CYP2C19 act 1.
CCOc1ccc(NS(=O)(=O)c2ccc(NS(C)(=O)=O)cc2)cc1 was read as MRP-1 activ -1, CYP2C9 inh 64*, MRP reversal -8, CYP2C9 activ 0.4, CYP2C19 inh 24 and CYP2C19 act 0.8.
For CN(C)CCNC(=O)C12CC3(C)CC(C)(CC(C)(C3)C1)C2 the results were MRP-1 activ -3, CYP2C9 inh 0, MRP reversal 5, CYP2C9 activ 1, CYP2C19 inh 13 and CYP2C19 act 0.9.
`Clc1ccc(OCc2nc(-c3ccncc3)no2)c(Cl)c1` gave MRP-1 activ -2, CYP2C9 inh 95*, MRP reversal 10, CYP2C9 activ 0.1, CYP2C19 inh 96* and CYP2C19 act 0.
Screening CC1CCc2c(C(=O)N3CCN(S(=O)(=O)c4cccs4)CC3)csc2C1 (stereo unspecified) returned MRP-1 activ 0, CYP2C9 inh 77*, MRP reversal -6, CYP2C9 activ 0.2, CYP2C19 inh 78* and CYP2C19 act 0.2.
For CCOc1ccc(-c2cc(N)n(S(=O)(=O)c3ccc(OC)c(OC)c3)n2)cc1 the results were MRP-1 activ 0, CYP2C9 inh 34, MRP reversal 18, CYP2C9 activ 0.7, CYP2C19 inh 40 and CYP2C19 act 0.6.
Screening CC1CCCC(C)N1C(=O)CSc1nnnn1-c1cccc2c1CCCC2 (stereo unspecified) returned MRP-1 activ -3, CYP2C9 inh -34, MRP reversal 11, CYP2C9 activ 1.3, CYP2C19 inh 26 and CYP2C19 act 0.7.
Screening COc1cccc(CNS(=O)(=O)/C=C/c2ccc3c(c2)OCO3)c1 returned MRP-1 activ -3, CYP2C9 inh 69*, CYP2C9 activ 0.3, CYP2C19 inh 99* and CYP2C19 act 0.
COc1ccc2c(c1)c1ncn(CCCN3CCOCC3)c(=O)c1n2C was read as MRP-1 activ -4, CYP2C9 inh 11, MRP reversal 20, CYP2C9 activ 0.9, CYP2C19 inh 27 and CYP2C19 act 0.7.
For CN(Cc1ccccc1)Cc1c[nH]c2ccccc12 the results were MRP-1 activ -6, CYP2C9 inh 4, MRP reversal -19, CYP2C9 activ 1, CYP2C19 inh 88* and CYP2C19 act 0.1.
CCOC(=O)N1CCN(C(=O)CN(C2CCCCC2)S(=O)(=O)c2ccc(Cl)cc2)CC1 was read as MRP-1 activ -1, CYP2C9 inh 22, MRP reversal 1, CYP2C9 activ 0.8, CYP2C19 inh 16 and CYP2C19 act 0.8.
CCOc1ncccc1C(=O)OCC(=O)Nc1c(C)cc(C)cc1C was read as MRP-1 activ -3, CYP2C9 inh 44, MRP reversal -16, CYP2C9 activ 0.6, CYP2C19 inh 60* and CYP2C19 act 0.4.
COc1ccc(C2CC(c3cccs3)=NN2C(=O)c2ccc(Br)o2)cc1 (stereo unspecified) was read as MRP-1 activ -1.
For COc1ccc(CCn2c(SCC(=O)Nc3cc(C)on3)nc3ccccc3c2=O)cc1OC the results were MRP-1 activ -3, CYP2C9 inh 51*, MRP reversal -7, CYP2C9 activ 0.5, CYP2C19 inh 64* and CYP2C19 act 0.4.
For CC1(C)CC(=O)C(CC2=C(O)CC(C)(C)CC2=O)=C(O)C1 the results were MRP-1 activ -1, CYP2C9 inh 26, MRP reversal 7, CYP2C9 activ 0.7, CYP2C19 inh 86* and CYP2C19 act 0.1.
COC(=O)c1ccccc1NC(=S)N(Cc1ccc2c(c1)OCO2)Cc1cc2cccc(C)c2[nH]c1=O was read as MRP-1 activ -3.

Screening results from PubChem.
